IP6K1 inhibitor = inhibitors of human IP6K1; activity change, % (series mostly up to about 58 µM); 140,000 tested, 0.81% active; IP6K1 kinase, ADP-Glo luminescence, 2 h; hits give low values; in the data active = activity change below about -25%; note: % is set by controls: 0 for no effect and ±100 for the full control effect
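ADP-Glo luminescence measures ADP made by human IP6K1 during a 2 h RT reaction with ATP/IP6 (mix at 1.3 mM/130 uM); top library doses 57.5 and 19.1 uM final.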
SNCA expr inhib = inhibitors of alpha-synuclein (SNCA) gene expression. Potency, µM (top dose mostly 57.2 µM), for inactives: at the highest dose activity change, negative = inhibition, hits mostly inhibitors. AID 1671194. 140,000 tested, 0.17% active. HEK-293 SNCA-luciferase knock-in, luminescence, 24 h;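 note: potency is the fitted concentration of half-maximal effect; plate controls were DMSO cells for no effect and cell-free wells for full effect; nearly all actives have a fitted effect of over 45% in size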
KDM5B inhibitor = inhibitors of human KDM5B histone demethylase. Q9UGL1. KDM5B demethylase, FDH-coupled NADH fluorescence (FDH is formaldehyde dehydrogenase). Potency, µM (doses to about 57.7 µM), actives largely listed as inhibitors. 220,000 tested, 2.6% active. AID 1347165; note: potency is the fitted concentration of half-maximal effect; 0% is about no effect; nearly all actives have a fitted effect of over 70% in size
Target sequence (Q9UGL1 whole entry, looked up): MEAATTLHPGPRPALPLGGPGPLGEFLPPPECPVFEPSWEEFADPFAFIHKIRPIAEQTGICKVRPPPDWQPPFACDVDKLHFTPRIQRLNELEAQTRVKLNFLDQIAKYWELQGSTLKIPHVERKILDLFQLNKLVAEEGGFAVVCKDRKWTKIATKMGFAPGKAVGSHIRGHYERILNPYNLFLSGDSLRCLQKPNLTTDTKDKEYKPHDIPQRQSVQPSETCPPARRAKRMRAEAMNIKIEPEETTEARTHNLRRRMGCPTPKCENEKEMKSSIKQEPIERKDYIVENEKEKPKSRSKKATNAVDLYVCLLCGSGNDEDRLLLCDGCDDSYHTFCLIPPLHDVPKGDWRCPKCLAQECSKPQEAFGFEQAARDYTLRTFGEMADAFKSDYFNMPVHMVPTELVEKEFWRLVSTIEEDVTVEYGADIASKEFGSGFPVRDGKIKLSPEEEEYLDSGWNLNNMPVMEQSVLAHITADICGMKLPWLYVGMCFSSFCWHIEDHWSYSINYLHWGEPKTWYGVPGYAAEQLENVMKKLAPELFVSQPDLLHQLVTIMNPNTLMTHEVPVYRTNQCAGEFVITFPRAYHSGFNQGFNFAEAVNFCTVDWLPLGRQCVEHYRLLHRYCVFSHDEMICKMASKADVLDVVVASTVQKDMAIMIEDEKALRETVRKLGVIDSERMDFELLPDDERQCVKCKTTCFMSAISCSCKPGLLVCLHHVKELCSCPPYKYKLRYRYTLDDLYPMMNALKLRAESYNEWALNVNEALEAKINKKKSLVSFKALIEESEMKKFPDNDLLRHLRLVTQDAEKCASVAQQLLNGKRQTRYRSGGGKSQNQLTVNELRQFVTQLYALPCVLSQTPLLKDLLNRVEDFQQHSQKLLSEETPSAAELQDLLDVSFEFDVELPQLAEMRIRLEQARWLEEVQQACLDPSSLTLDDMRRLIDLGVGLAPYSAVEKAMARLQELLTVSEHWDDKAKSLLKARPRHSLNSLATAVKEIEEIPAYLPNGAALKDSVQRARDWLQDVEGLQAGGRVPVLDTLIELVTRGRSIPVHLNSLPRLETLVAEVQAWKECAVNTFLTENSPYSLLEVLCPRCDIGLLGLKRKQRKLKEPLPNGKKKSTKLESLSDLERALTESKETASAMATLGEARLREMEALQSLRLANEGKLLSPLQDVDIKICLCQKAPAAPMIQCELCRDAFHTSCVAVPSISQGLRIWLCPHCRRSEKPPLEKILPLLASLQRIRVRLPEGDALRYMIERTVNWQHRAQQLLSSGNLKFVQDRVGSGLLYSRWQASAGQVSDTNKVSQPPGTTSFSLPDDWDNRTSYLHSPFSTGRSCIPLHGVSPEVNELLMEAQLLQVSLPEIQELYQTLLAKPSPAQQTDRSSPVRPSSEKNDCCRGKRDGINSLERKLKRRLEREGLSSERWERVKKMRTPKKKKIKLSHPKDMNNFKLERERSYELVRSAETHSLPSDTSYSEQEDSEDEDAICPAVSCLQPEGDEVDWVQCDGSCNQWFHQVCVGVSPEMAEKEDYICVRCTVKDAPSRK
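qHTS format, multiple compound concentrations. Buffer 50 mM HEPES pH 7.5/0.01% Tween-20; 200 nM KDM5BΔAP final; 10 min compound preincubation; substrate-mix levels 12.5 µM peptide, 25 µM α-KG, 0.25 mM NAD⁺; 30 min RT; ΔRFU.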
HEK293 viab = cell viability loss counter-screen; HEK-293-SNCA-luc viability, GF-AFC fluorescence, 24 h; 150,000 tested, 0.12% active; Potency, µM (series often up to 57.1 µM), for inactives: at the highest dose activity change, negative = cytotoxicity, actives largely listed as cytotoxic;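 note: potency is the fitted concentration of half-maximal effect; 0% = DMSO-treated cells and -100% = medium-only wells without cells; nearly all actives have a fitted effect of over 30% in size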
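Cytotoxicity counterscreen: after 24 h compound treatment of genome-edited SNCA-luciferase HEK-293 cells, live-cell protease substrate GF-AFC read by fluorescence after 30 min; activity scaled between DMSO (0%) and medium-only (-100%), curves Hill-fitted.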
* marks the source's active call; other numbers are inactive results; i = inactive; ? = inconclusive; · = no result shown; [ ] = dose if it differs, or a comment. Rows were chosen to be rich in hits. Some 3% of all compounds tested hit in one or more screens of this group. Unless noted, calls come from the whole dose curve; as a rule, active = well fitted curve in the direction sought with a large enough effect; inconclusive = small, poorly fitted or top-dose-only effect, or another doubt; inactive = no such curve, though single readings can be large; an effect the other way counts as inactive or inconclusive.

SMILES	IP6K1 inhibitor	SNCA expr inhib	KDM5B inhibitor	HEK293 viab
O=C(c1cccc2[nH]ccc12)N1CCC(c2noc(C3CC3)n2)C1 (stereo not drawn)	5	5%	22µM*	-1%
CC(C)c1noc(-c2cccn3c(CNC(=O)c4cccnc4)nnc23)n1	19	11%	?	8%
Cc1cc(C)n2nc(C(=O)N3CCC4(CC3)C(=O)Nc3ccccc34)cc2n1	8	-6%	28µM*	-8%
COc1ccc(CNC(=O)C2=CC(c3ccc(OC)c(OC)c3)=NS(=O)(=O)N2C)cc1	-10	9%	i	6%
CN(C)S(=O)(=O)N1CCC(Nc2cccnc2)C1 (stereo not drawn)	12	-28%	8.9µM*	-1%
Cc1cnc2c(C(=O)NCc3cccnc3Oc3ccccc3)cnn2c1	4	125%	?	-10%
Cc1nn(-c2ccccc2)c2c1C(C(C)C)N(C1CCCN(C(=O)Nc3ccccc3)C1)C2=O (stereo not drawn)	23	·	·	·
COC(=O)[C@@H]1Cc2c([nH]c3ccccc23)[C@H]2C[C@@H](NCCNC(C)=O)C[C@@H](c3ccccc3)N21	-15	9%	8.9µM*	1%
Cc1nc(CCNc2nc(-c3ccccn3)nc3c2c(C)nn3C)no1	1	-8%	?	-12%
Cn1cccc1CN1CCC(N2CCOC2=O)CC1	-12	32%[87.6 µM]	89µM*	-1%[87.6 µM]
COc1ccc(-c2nc3c([nH]2)CC(C)(C)CNC3=O)cc1OC	-9	-18%	32µM*	-4%
CC(=O)N(Cc1cccnc1)c1nc2ccc(F)cc2s1	-2	51%	i	-7%
CC(C)CC1NC(=O)N(Cc2cc(F)cc3cccnc23)C1=O (stereo not drawn)	·	·	i	·
O=C(NCCc1ccc(Cl)cc1)c1nc(-c2cccc(F)c2)c2cnccn12	0	-15%	28µM*	5%
CC1C/C(=N\O)C(C)CN1 (stereo not drawn)	·	·	i	·
COc1ncccc1-c1cnc2[nH]cc(CC(=O)NC3CCOCC3)c2c1	3	8%[87.6 µM]	?	3%[87.6 µM]
COc1ncccc1-c1cc(C(=O)NCc2c(C)cc(C)[nH]c2=O)c2c(c1)N(C(C)C)CCO2	-7	26%	28µM*	-5%
c1cc(N2CCOCC2)ncc1-c1noc([C@@H]2CCCN2C2CCOCC2)n1	27	42%[87.6 µM]	?	-2%[87.6 µM]
COc1cc(O)ccc1CN1CCn2nnc(CCC(=O)N3CCCC3)c2C1	-6	-16%	14µM*	3%
Cc1cc(=O)n(CC(=O)Nc2ccc(C(C)C)cc2)c(N2CCc3ccccc3C2)n1	15	3%	i	-1%
CSc1ccccc1C(=O)NCc1coc(-c2cccs2)n1	·	·	i	·
CC1(C(=O)NCc2ccncc2)CCCc2cnc(NCc3ccccc3)nc21 (stereo not drawn)	-1	-22%[87.6 µM]	35µM*	1%[87.6 µM]
Clc1ccccc1-c1nc(NCc2cccs2)c2ccccc2n1	·	-5%	·	-8%
Cc1ccc(C)c(N2CCN(S(=O)(=O)c3cnc(N)nc3)CC2)c1	-13	7%	i	-4%
O=C(NCc1cccnc1)c1cccnc1N1CC2CC(C1)[C@H]1CCCC(=O)N1C2 (stereo partly drawn)	11	-17%	28µM*	2%
SMILES	IP6K1 inhibitor	SNCA expr inhib	KDM5B inhibitor	HEK293 viab
O=C(NC1CCCC1)c1cc(C2CC2)nc2onc(C3CCNCC3)c12	6	-13%	79µM*	0%
COc1cccc(/C=C(/C#N)C(=O)Nc2ccccc2C(=O)O)c1	·	·	i	·
O=C(/C=C/c1ccccc1)OC[C@H]1O[C@@H](OC(=O)c2cc(O)c(O)c(O)c2)[C@H](O)[C@@H](O)[C@@H]1O	-47*	·	·	-19%[23.9 µM]
Cc1ccc(NC(=O)Nc2cccn3nc(C)nc23)cc1	13	171%	i	3%
CC(C)(C)c1cc(SC2(Sc3cc(C(C)(C)C)c(O)c(C(C)(C)C)c3)C(=O)Nc3ccccc32)cc(C(C)(C)C)c1O	·	·	i	·
COc1ccc(C(=O)CSc2nnc(Nc3ccccc3OC)s2)c(OC)c1	·	·	i	·
Cc1ccc(-c2ccc3ncn(Cc4ccccn4)c(=O)c3n2)c(C)c1	4	-3%[87.6 µM]	32µM*	-6%[87.6 µM]
CCCNC(=O)N1CCc2c(sc3ncnc(N4CCN(C)CC4)c23)C1	-3	-6%	28µM*	5%
Cc1cccc(-n2ncc3c(N4CCCC(C)C4)ncnc32)c1 (stereo not drawn)	-6	4µM*	?	5%
CN1CCOc2c(C(=O)NCCc3cnc[nH]3)cc(-c3ccccc3)cc21	-17	?	32µM*	-13%[87.6 µM]
Cn1c(-c2ccc(CN3CCc4[nH]cnc4C3C(=O)O)o2)nc2ccccc21 (stereo not drawn)	27	84%	28µM*	-18%
CC(=O)c1cccc(NC(=O)c2ccccc2SCc2cccs2)c1	·	·	i	·
Clc1ccc(COc2ccc(CNC3CC3)cc2)cc1	·	·	i	·
N#Cc1cccc(C(=O)N2CC(COc3ccccc3)C3(C2)CN(c2ccccc2)C3)c1 (stereo not drawn)	0	-21%[87.6 µM]	35µM*	-9%[87.6 µM]
OCC1CN(c2ncccn2)CC12CCN(Cc1cccc3[nH]ccc13)CC2 (stereo not drawn)	1	37%	32µM*	-1%
O=C(NN=C(c1ccccc1)c1ccccc1)c1ccc[n+]([O-])c1	·	·	i	·
c1ccc(-c2noc(-c3cncnc3NCc3ccc4c(c3)OCO4)n2)cc1	-19	52%	13µM*	21%
Cc1ccc(C(=O)N2CCC(N3C(=O)c4c(c(C)nn4-c4ccccc4)C3C3CC3)C2)cc1 (stereo not drawn)	-10	·	·	·
CCc1ccc(C(=O)N2CCCC(c3noc(-c4cc5c(=O)[nH]c(C)cn5n4)n3)C2)cc1 (stereo not drawn)	2	5%	25µM*	-18%
CCCc1noc(-c2cccn3c(CNC(=O)c4ccc(C)cc4C)nnc23)n1	11	-22%	?	-2%
COc1ccc(OC)c(NC(=O)Cn2ccn3nc(-c4ccccc4)c(CO)c3c2=O)c1	43	-5%	?	3%
O=C1CC2(CCN(C(=O)C3CCCN(C(=O)Nc4ccc(Cl)cc4)C3)CC2)Oc2ccccc2N1 (stereo not drawn)	-11	-18%	·	?
CCc1noc(-c2cccn3c(CNC(=O)Cc4ccc(C)cc4)nnc23)n1	23	3%	25µM*	-15%
O=C(c1cccc2[nH]ccc12)N1CC[C@@H]2COCCN(Cc3ccncc3)[C@@H]2C1	0	-16%	28µM*	-3%
Cc1ccccc1-c1[nH]nc2ncc(-c3cnn(C)c3)nc12	17	31%[87.6 µM]	32µM*	-12%[87.6 µM]
COc1ccc(-c2cc(-c3ccncc3)cn3cncc23)cc1	-13	?	40µM*	-15%[87.6 µM]
Cc1ccc(-c2cc3c(=O)n(CCNC(=O)c4cc(F)ccc4F)ccn3n2)cc1C	-10	87%	?	1%
COc1ccc(-c2ccnc(N[C@H]3CO[C@H]4[C@@H]3OC[C@@H]4NC(=O)CCCC(=O)O)n2)cc1	-3	-12%	32µM*	-1%
CCOc1ccc(S(=O)(=O)n2c(C)nc3ccccc32)cc1	-3	·	·	29%[23.9 µM]
COc1nccnc1NC1CCN(C(=O)c2c[nH]c3ccccc23)CC1	-3	0%	?	-4%
